Holding throughout (parameters): scale not given: direction of the effect not stated beside the values
Experiment [1] concerns the target Protein translocase subunit SecA (Escherichia coli (strain K12)) (UniProt P10408). Nature of the experiment: Assay to Identify E. coli SecA ATPase Inhibitors. The class given is functional. The following applies: 30 µM.
The target in experiment [2] is T1, Ubiquitin-activating enzyme e1, putative (Leishmania donovani (strain BPK282A1)) (UniProt E9BSI1).
T1 sequence (whole entry): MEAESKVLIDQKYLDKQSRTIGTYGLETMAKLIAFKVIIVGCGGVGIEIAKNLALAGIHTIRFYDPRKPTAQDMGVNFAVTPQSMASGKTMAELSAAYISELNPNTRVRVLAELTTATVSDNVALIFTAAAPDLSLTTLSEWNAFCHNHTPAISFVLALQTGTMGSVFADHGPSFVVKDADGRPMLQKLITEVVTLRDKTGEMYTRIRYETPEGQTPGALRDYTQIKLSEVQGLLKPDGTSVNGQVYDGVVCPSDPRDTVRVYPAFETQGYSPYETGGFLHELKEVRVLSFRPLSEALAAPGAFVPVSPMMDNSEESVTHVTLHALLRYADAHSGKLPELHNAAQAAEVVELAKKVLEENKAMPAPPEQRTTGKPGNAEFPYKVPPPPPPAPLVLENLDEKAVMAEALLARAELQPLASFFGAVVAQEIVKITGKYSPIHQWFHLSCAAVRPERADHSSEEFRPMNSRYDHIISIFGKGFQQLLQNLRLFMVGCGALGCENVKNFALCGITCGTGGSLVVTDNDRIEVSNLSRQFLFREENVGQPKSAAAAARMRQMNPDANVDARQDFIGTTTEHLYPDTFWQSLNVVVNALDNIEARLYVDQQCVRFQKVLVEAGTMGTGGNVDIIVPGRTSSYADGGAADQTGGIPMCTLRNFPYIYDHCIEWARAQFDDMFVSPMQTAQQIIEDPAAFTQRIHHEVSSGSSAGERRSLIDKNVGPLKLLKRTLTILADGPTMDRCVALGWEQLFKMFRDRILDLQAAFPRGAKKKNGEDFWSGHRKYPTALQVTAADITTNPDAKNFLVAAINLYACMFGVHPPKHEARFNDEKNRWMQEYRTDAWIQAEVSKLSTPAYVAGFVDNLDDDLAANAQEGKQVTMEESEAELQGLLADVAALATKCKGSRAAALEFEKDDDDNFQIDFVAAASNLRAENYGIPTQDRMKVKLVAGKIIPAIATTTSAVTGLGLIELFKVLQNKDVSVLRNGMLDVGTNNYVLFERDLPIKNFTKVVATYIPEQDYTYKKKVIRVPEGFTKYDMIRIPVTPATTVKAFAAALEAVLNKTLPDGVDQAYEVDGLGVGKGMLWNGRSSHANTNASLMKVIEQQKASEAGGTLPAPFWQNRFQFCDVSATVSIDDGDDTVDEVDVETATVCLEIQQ
The experiment is described as follows: Leishmania donovani Ubiquitin Activating Enzyme (LdE1). It is filed as functional. The conditions noted are these: 30 µM.

The target in experiment [3] is AMP-activated protein kinase, AMPK (Homo sapiens) (UniProt P54646+O43741+P54619+Q9UGJ0+Q9Y478+Q13131+Q9UGI9). Nature of the experiment: AMP-dependent Kinase enzyme assay. An in vitro enzyme assay that detects ADP turnover that is directly proportional to AMPK activity. This uses naive AMPK that is activated during the assay with MK-8722. The class given is functional. The following applies: 30 µM.

Experiment [4] concerns the target Sialic acid-binding Ig-like lectin 9 (Homo sapiens) (UniProt Q9Y336). Nature of the experiment: Hs-Siglec9 ALPHAscreen SOP 20170721. The following applies: 10 µM.
The test system of experiment [5] is Trypanosoma cruzi. The experiment is described as follows: Trypanosoma cruzi phosphomannomutase and mannose-1-phosphate guanylyltransferase assay. The following applies: 10 µM. It is filed as functional.
Experiment [6] addresses T2, Arginase-2, mitochondrial (Homo sapiens) (UniProt P78540).
T2 sequence (whole entry): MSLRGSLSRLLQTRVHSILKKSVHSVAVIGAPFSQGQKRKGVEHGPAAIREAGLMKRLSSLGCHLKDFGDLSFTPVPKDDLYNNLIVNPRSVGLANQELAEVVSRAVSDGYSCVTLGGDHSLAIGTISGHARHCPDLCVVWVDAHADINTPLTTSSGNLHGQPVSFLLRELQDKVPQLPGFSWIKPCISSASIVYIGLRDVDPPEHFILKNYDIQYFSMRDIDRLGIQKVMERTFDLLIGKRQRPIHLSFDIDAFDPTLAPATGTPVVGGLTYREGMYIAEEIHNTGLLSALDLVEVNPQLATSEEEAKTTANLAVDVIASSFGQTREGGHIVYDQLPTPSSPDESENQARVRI
Nature of the experiment: in vitro enzyme assay to detect the production of urea directly proportional to the activity of Arginase II. Further: in the data most compounds retested in dose-response had high values. The following applies: 33.3 µM. The class given is functional.

Experiment [7] concerns the target T3, Proteasome subunit beta (Trypanosoma cruzi) (UniProt O96673).
T3 sequence (whole entry): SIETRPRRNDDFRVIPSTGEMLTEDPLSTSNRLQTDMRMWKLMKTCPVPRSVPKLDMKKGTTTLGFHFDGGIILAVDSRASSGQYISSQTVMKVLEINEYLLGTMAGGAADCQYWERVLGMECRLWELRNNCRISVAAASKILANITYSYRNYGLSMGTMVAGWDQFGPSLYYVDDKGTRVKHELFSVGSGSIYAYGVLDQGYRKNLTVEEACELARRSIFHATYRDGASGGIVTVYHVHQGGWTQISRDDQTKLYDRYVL
The experiment is described as follows: Trypanosoma cruzi proteasome chymotrypsin-like activity (TcProtChymo) assay. Further: in the data most compounds retested in dose-response had high values. The following applies: 9.37 µM. The class given is functional.

For experiment [8], the species on record is Homo sapiens. Nature of the experiment: To identify inhibition of the IFN signalling (Jak-Stat) pathway via expression of an eGFP reporter gene under the control of an IFN-stimulated response element (ISRE) containing MxA promoter. The class given is functional. The conditions noted are these: 30 µM.
Experiment [9] deals with T4, Tyrosyl-tRNA synthetase, putative (Trypanosoma cruzi (strain CL Brener)) (UniProt Q4DSP6).
T4 sequence (whole entry): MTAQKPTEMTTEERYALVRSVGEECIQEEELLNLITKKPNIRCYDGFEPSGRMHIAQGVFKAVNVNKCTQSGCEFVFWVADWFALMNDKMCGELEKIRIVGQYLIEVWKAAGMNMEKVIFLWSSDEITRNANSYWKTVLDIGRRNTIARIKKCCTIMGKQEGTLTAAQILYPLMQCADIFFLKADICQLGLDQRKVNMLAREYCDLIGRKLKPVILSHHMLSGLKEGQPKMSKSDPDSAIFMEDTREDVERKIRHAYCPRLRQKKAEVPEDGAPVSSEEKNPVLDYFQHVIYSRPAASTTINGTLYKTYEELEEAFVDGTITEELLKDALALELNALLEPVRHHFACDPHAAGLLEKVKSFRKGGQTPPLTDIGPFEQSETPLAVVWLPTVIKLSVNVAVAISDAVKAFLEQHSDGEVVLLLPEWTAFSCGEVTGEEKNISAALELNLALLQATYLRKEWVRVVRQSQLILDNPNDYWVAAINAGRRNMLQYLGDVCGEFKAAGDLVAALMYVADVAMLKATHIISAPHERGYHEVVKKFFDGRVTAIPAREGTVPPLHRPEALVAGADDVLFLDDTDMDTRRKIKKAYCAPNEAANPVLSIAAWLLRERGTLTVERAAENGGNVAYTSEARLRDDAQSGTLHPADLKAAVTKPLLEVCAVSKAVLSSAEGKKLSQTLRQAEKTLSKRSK
Nature of the experiment: Trypanosoma cruzi tyrosyl tRNA synthetase (TcYRS) _High Tyrosine SOP. Further: in the data most compounds retested in dose-response had high values. The conditions noted are these: 30 µM. It is filed as functional.

Experiment [10] concerns the target T4, Tyrosyl-tRNA synthetase, putative (Trypanosoma cruzi (strain CL Brener)). Nature of the experiment: Trypanosoma cruzi tyrosyl tRNA synthetase (TcYRS) SOP. It is filed as functional. The conditions noted are these: 30 µM.
Experiment [11] has as its target Chromo domain-containing protein 1 (Saccharomyces cerevisiae (strain ATCC 204508 / S288c) (Baker's yeast)) (UniProt P32657). Nature of the experiment: ScCHD-1 Enzyme Inhibition Assay. Further: in the data most compounds retested in dose-response had high values. It is filed as functional. The conditions noted are these: 30 µM.

We go through eleven compounds from ChEMBL document CHEMBL3988442, “University of Dundee, Small-Polar-MMV Screening Library” (2021).

For some of these results: Measured potencies and affinities stand elsewhere.

Sequence of Chromo domain-containing protein 1 (Saccharomyces cerevisiae (strain ATCC 204508 / S288c) (Baker's yeast)) (P32657 whole entry, the tested form may be a part): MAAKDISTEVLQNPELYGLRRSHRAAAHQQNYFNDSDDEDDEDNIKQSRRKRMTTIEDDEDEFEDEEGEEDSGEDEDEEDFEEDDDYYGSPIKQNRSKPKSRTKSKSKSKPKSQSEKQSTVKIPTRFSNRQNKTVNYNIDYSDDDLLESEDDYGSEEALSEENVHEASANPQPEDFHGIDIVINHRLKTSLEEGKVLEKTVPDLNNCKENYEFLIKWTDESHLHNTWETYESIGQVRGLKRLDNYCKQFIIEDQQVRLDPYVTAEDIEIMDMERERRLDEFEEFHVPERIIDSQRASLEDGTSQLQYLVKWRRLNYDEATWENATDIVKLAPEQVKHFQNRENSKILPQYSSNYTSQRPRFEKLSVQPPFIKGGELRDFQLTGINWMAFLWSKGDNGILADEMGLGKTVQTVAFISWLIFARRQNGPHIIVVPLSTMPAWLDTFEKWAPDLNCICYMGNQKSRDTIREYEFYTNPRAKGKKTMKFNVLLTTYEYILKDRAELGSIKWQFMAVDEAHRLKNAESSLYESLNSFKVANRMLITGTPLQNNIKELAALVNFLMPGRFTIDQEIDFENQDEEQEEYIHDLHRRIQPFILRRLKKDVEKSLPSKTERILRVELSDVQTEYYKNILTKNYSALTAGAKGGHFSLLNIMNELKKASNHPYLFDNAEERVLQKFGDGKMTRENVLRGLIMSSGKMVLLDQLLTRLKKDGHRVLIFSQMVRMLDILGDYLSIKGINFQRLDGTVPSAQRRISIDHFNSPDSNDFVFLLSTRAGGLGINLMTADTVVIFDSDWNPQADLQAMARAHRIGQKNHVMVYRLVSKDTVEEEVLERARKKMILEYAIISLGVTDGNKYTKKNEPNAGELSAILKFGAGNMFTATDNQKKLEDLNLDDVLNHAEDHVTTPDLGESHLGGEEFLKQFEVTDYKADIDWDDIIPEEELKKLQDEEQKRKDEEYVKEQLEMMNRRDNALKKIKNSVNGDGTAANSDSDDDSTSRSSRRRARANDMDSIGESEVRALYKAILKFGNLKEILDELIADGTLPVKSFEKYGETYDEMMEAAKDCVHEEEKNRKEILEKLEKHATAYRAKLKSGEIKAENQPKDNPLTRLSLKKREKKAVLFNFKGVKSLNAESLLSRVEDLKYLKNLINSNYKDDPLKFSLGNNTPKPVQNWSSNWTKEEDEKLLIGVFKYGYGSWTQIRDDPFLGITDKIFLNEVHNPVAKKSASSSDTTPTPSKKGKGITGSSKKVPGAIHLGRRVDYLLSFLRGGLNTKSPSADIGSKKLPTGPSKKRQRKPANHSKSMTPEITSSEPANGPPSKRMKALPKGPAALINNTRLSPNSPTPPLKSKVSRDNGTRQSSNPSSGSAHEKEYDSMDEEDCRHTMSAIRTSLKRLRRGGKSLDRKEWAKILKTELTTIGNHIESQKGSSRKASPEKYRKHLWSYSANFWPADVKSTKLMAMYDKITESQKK
Sequence of Sialic acid-binding Ig-like lectin 9 (Homo sapiens) (Q9Y336 whole entry): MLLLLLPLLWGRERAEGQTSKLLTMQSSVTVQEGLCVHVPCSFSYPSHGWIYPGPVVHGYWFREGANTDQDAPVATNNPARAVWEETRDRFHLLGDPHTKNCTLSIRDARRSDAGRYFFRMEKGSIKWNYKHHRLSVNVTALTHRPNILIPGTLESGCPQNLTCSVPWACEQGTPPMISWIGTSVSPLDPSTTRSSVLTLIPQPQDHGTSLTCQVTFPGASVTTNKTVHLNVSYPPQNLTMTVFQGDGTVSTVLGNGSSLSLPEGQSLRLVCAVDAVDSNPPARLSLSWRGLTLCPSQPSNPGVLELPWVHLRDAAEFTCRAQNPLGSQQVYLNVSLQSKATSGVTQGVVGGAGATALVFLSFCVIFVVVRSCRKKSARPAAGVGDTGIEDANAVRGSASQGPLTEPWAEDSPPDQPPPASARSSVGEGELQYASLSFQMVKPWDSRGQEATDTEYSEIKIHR
Sequence of Protein translocase subunit SecA (Escherichia coli (strain K12)) (P10408 whole entry): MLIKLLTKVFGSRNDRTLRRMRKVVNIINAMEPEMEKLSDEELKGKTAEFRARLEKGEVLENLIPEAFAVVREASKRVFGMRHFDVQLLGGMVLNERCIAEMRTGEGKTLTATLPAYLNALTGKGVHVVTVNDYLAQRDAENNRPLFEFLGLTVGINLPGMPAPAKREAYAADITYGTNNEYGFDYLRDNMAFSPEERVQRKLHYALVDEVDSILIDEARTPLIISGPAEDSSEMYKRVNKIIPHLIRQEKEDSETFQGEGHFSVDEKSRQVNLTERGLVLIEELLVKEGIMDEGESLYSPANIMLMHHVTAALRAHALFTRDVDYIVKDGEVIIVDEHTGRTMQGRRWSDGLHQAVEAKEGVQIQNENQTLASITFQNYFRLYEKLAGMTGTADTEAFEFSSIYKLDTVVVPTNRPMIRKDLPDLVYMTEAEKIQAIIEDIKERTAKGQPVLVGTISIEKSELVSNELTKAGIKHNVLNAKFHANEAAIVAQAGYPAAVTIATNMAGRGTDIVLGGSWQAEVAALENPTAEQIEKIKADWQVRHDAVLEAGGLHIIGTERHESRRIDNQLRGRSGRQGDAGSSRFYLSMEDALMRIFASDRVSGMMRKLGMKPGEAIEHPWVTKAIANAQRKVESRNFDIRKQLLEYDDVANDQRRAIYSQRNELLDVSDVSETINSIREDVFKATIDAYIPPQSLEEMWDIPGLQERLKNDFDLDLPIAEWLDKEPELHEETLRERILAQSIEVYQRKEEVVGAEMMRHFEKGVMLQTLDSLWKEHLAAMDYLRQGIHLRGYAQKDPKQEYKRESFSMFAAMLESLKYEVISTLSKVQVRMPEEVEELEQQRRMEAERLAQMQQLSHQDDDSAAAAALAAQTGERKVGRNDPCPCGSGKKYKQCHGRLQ

As for `Cc1nc(CN2CCc3cncnc3C2)oc1C`, the Percent Effect in experiment [1] was -0.217%; in [2], 2.74%; in experiment [3], -102%; in experiment [4], 7.08%; in experiment [5], 5.09%; in experiment [6], 16.8%. The Percent Effect in experiment [7] was 3.55%; in [8], 2.92%; in [9], 2.15%; in [10], 12.5%; in [11] it was -7.36%.

`Cc1[nH]c(=O)[nH]c(=O)c1CN1CCCC(CCc2c(F)cccc2F)C1` (stereo unspecified): the Percent Effect in experiment [1] was -0.639%; in experiment [2] it was 8.11%; in experiment [3] it was -5.43%; in experiment [4], 13.8%; in experiment [5] it was 1.16%; in experiment [6], 1.91%. Besides, the Percent Effect in experiment [7] was 9.14%; in experiment [8], 5.92%; in experiment [9], 3.7%; in experiment [10], -9.76%; in experiment [11] it was -1.15%.

For `COCCNC(=O)NCc1ccc(OC(C)C)c(F)c1`, the Percent Effect in experiment [1] is -5.47%; in experiment [2], 10.5%; in [3], -1.85%; in [4] it was 9.7%; in experiment [5] it was 8.5%; in experiment [6], -4.68%. For the same compound, the Percent Effect in experiment [7] is 5.67%; in [8] it was 2.01%; in experiment [9], 5.42%; in experiment [10], 13.6%; in [11], 0.0512%.

For the compound `CC(C)N1CCC(N2CCN(C3CCC3)CC2CCO)CC1` (stereo unspecified), the Percent Effect in experiment [1] is -2.22%; in experiment [2] it was 1.39%; in [3] it was -21.6%; in [4], 12%; in [5], 5.73%; in experiment [6] it was 20.8%. Besides, the Percent Effect in [7] was -1.75%; in experiment [8] it was -10.3%; in experiment [9], 2.1%; in experiment [10], 5.13%; in experiment [11], 0.447%.

In the case of `Cc1nc(C2CCCN(C(=O)Cn3ccccc3=O)C2)no1` (stereo unspecified), the Percent Effect is -0.276% in experiment [1]; 0% in [2]; 3.05% in [3]; 1.79% in experiment [4]; -0.564% in experiment [5]; 4.6% in [6]. The Percent Effect is -4.84% in experiment [7]; 8.71% in experiment [8]; 2.45% in [9]; 4.88% in experiment [10]; 3.7% in experiment [11].

As for `Cc1ccc(CNC(=O)Nc2nnc(C)s2)cn1`, the Percent Effect in experiment [1] was -1.62%; in experiment [2], 23.7%; in experiment [3] it was 1.54%; in experiment [4], -3.95%; in [5], 1.03%; in experiment [6], 2.16%. Moreover, the Percent Effect in experiment [7] is 15.1%; in [8] it was 1.76%; in experiment [9], 8.37%; in experiment [10] it was 25.9%; in [11], -9.14%.

On to `Cc1cc(C)cc(C2(C(=O)NC(C)Cn3ccnc3)CC2)c1` (stereo unspecified), for which the Percent Effect is -2.27% in experiment [1]; 25.3% in experiment [2]; -10.3% in experiment [3]; 0.0554% in [4]; 3.31% in [5]; -4.56% in experiment [6]. In addition, the Percent Effect in experiment [7] was 14.3%; in [8], -5.91%; in [9], 8.37%; in experiment [10] it was 24.1%; in experiment [11] it was -10.8%.

`Cc1cc(C[C@@H]2COC[C@@H]2NC(=O)CN2CCCC2)on1`: the Percent Effect was -4.18% in experiment [1]; 2.74% in experiment [2]; 1.08% in experiment [3]; -9.23% in [4]; 1.96% in experiment [5]; -1.82% in [6]. Further, the Percent Effect is -4.61% in [7]; 18.8% in experiment [8]; 5.38% in [9]; 10% in experiment [10]; -4.15% in experiment [11].

Take `CCCn1cc(C(=O)N(C)Cc2nc(-c3ccccn3)no2)c(C)n1`: the Percent Effect in experiment [1] is -2.06%; in experiment [2], 5.33%; in [3], -2.74%; in experiment [4], 4.11%; in experiment [5], -2.43%; in experiment [6] it was 4.69%. Further, the Percent Effect in experiment [7] was 18.8%; in experiment [8] it was 17%; in experiment [9] it was 6.01%; in experiment [10], 13.6%; in [11], -5.18%.

`Cc1cc(-c2nnc(SCC(=O)O)n2C(C)c2ccccc2)nn1C` (stereo unspecified): the Percent Effect in [1] is -4.08%; in experiment [2], 12.5%; in experiment [3], -0.551%; in experiment [4], 18.6%; in [5], 6.32%; in experiment [6], 1.77%. Besides, the Percent Effect in experiment [7] was 14.9%; in experiment [8] it was 7.01%; in experiment [9], 9.47%; in experiment [10] it was 12.8%; in experiment [11], -1.69%.

Consider `O=C1CN(Cc2nnc(-c3ccccc3Br)o2)CCN1`, for which the Percent Effect was -1.52% in experiment [1]; 9.72% in [2]; 0.225% in [3]; -0.91% in experiment [4]; 2.43% in [5]; 2.65% in experiment [6]. Moreover, the Percent Effect in experiment [7] was 25.1%; in experiment [8], -21.9%; in experiment [9], 1.05%; in [10], 7.69%; in experiment [11], -3.03%.
